Measured values published in PMC7862700, “An all-to-all approach to the identification of sequence-specific readers for epigenetic DNA modifications on cytosine”.

Columns and labels:
Assay in all cases: DAPPL (digital affinity profiling via proximity ligation, sequencing); 10 mM Tris-HCl pH 7.5, 50 mM NaCl, 1 mM DTT, 4% glycerol, room temperature, 30 min; GST-TFs on glutathione beads, 16-mer random dsDNA library, 0.1% formaldehyde crosslink after washing; high values mean tight binding
Conditions in all cases: protein: recombinant; tags: N-terminal GST; dsDNA, one strand shown
[1] = target: T1, FLI1 (Homo sapiens, UniProt Q01543 1-452)
T1 sequence: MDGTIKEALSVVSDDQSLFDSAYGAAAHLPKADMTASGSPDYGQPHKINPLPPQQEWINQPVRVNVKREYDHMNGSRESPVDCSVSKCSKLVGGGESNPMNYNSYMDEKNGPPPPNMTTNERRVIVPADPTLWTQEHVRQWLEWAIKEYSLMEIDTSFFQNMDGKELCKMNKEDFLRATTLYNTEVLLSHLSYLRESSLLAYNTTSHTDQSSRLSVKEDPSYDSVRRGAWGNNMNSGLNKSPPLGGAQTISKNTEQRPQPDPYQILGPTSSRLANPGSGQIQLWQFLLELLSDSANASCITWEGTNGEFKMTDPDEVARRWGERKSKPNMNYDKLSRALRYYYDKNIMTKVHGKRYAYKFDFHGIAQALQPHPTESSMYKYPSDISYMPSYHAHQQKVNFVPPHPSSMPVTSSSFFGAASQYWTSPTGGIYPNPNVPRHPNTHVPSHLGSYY
How it was run: (§1)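 GST fusions of human transcription factors were expressed in yeast and captured with glutathione beads. Once given DNA barcodes and pooled alongside a tag-only sample, they were incubated for 30 min at room temperature with 200 nmole of a random double-stranded 16-mer DNA library in Tris/NaCl/DTT/glycerol buffer, then washed, crosslinked (0.1% formaldehyde), proximity-ligated, PCR-amplified and sequenced on an Illumina NextSeq500. The binding signal of each hexamer is its read frequency for a factor divided by its frequency for the tag-only sample.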

[2] = target: T2, ELK1 (Homo sapiens, UniProt P19419 1-428)
T2 sequence: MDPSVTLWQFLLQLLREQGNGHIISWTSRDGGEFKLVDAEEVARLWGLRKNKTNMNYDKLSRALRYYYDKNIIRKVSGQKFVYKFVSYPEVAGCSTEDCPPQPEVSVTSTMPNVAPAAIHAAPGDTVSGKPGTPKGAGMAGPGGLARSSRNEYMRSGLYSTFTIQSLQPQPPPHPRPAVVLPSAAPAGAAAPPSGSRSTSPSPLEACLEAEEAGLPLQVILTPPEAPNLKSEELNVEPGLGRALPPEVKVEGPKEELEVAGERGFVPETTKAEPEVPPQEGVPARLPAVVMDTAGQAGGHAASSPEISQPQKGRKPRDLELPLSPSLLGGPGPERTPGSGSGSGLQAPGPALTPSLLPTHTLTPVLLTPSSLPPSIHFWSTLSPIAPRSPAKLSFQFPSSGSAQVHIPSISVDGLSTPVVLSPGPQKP
How it was run: as §1

[3] = target: T3, GABPA (Homo sapiens, UniProt Q06546 1-454)
T3 sequence: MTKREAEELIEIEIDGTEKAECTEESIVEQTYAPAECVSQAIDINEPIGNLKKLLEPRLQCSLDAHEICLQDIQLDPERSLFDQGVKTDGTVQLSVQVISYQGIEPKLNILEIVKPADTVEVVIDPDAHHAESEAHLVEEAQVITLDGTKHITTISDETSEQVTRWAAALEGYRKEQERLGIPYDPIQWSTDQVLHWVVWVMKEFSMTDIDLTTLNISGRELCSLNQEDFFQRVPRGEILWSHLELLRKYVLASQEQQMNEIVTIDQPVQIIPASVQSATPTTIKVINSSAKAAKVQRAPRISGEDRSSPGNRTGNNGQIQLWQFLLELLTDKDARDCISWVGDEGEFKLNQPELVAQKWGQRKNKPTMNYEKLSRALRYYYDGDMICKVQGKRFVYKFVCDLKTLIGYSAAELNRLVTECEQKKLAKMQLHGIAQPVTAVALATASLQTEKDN
How it was run: as §1

[4] = target: T4, ERG (Homo sapiens, UniProt P11308 1-479)
T4 sequence: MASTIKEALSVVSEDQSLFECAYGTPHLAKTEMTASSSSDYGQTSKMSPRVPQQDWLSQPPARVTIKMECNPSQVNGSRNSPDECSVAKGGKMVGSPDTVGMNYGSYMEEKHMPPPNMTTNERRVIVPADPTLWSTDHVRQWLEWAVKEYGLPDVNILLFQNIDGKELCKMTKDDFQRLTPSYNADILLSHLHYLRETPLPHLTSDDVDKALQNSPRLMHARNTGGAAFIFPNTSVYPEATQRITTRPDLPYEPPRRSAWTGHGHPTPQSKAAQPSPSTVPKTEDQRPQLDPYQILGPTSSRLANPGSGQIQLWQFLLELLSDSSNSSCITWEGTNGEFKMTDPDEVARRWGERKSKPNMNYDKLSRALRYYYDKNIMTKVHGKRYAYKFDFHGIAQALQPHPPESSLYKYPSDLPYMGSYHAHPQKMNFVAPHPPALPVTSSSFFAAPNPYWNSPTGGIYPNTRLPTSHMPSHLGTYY
How it was run: as §1

[5] = target: ELF1 (Homo sapiens, UniProt P32519 1-619)
ELF1, sequence (P32519 whole entry): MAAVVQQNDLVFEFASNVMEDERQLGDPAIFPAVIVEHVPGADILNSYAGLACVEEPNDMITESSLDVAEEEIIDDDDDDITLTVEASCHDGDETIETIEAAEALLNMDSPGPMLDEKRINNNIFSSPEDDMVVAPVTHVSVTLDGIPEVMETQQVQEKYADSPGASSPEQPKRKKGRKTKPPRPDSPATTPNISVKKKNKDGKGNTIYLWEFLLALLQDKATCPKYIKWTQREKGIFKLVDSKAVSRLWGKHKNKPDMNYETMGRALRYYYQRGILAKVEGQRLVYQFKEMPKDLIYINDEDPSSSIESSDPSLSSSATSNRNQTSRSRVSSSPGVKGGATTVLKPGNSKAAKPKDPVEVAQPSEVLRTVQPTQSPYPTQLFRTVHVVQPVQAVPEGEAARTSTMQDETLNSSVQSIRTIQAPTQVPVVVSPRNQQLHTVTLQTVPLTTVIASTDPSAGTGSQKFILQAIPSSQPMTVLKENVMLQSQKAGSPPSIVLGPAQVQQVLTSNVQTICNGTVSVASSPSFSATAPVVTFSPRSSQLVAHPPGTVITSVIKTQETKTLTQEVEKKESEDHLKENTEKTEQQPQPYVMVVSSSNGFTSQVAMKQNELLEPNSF
How it was run: as §1

[6] = target: T5, EHF (Homo sapiens, UniProt Q9NZC4 1-300)
T5 sequence: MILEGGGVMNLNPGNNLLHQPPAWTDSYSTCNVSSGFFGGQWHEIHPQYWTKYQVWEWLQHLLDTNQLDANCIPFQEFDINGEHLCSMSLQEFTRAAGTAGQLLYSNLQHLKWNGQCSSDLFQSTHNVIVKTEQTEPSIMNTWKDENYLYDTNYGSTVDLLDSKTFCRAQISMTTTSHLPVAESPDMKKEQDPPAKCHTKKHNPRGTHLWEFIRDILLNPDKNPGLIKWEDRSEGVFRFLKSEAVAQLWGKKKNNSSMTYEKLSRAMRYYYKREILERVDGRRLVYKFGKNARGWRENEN
How it was run: as §1

[7] = target: SPI1 (Homo sapiens, UniProt P17947 1-270)
How it was run: as §1

[8] = target: SPIB (Homo sapiens, UniProt Q01892 1-262)
SPIB, sequence (Q01892 whole entry): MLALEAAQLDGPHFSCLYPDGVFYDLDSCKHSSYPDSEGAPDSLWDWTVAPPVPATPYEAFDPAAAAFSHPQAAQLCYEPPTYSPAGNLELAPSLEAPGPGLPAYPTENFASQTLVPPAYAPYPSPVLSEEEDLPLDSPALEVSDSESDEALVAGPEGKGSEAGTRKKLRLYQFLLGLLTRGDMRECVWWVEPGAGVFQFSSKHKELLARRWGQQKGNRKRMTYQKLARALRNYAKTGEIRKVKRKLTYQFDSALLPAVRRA
How it was run: as §1

[9] = target: T6, ELK3 (Homo sapiens, UniProt P41970 1-407)
T6 sequence: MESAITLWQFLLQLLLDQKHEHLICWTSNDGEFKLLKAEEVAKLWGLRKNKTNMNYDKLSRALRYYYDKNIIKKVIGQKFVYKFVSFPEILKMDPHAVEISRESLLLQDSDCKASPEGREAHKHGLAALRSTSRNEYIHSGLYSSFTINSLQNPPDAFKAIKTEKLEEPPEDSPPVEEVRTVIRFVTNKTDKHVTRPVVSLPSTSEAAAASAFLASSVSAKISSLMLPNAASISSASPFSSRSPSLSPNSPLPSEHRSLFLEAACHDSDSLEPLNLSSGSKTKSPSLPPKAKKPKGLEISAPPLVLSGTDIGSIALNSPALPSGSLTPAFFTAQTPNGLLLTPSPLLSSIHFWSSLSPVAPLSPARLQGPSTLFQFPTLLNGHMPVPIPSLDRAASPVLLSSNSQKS
How it was run: as §1

| Sequence | binding signal [1] | binding signal [2] | binding signal [3] | binding signal [4] | binding signal [5] | binding signal [6] | binding signal [7] | binding signal [8] | binding signal [9] |
| --- | --- | --- | --- | --- | --- | --- | --- | --- | --- |
| GAATAA | 1.01 fold enrichment (6-mer frequency, TF over GST control) | 1.08 fold enrichment (6-mer frequency, TF over GST control) | 1.07 fold enrichment (6-mer frequency, TF over GST control) | 1.06 fold enrichment (6-mer frequency, TF over GST control) | 1.09 fold enrichment (6-mer frequency, TF over GST control) | 1.09 fold enrichment (6-mer frequency, TF over GST control) | 1.03 fold enrichment (6-mer frequency, TF over GST control) | 1.11 fold enrichment (6-mer frequency, TF over GST control) | 1.17 fold enrichment (6-mer frequency, TF over GST control) |
| AATCAC | 1.03 fold enrichment (6-mer frequency, TF over GST control) | 1.08 fold enrichment (6-mer frequency, TF over GST control) | 1.15 fold enrichment (6-mer frequency, TF over GST control) | 1.08 fold enrichment (6-mer frequency, TF over GST control) | 1.14 fold enrichment (6-mer frequency, TF over GST control) | 1.08 fold enrichment (6-mer frequency, TF over GST control) | 1.12 fold enrichment (6-mer frequency, TF over GST control) | 1.07 fold enrichment (6-mer frequency, TF over GST control) | 1.12 fold enrichment (6-mer frequency, TF over GST control) |
| CCGGCT | 1.75 fold enrichment (6-mer frequency, TF over GST control) | 1.62 fold enrichment (6-mer frequency, TF over GST control) | 1.65 fold enrichment (6-mer frequency, TF over GST control) | 1.74 fold enrichment (6-mer frequency, TF over GST control) | 1.68 fold enrichment (6-mer frequency, TF over GST control) | 1.77 fold enrichment (6-mer frequency, TF over GST control) | 1.73 fold enrichment (6-mer frequency, TF over GST control) | 1.91 fold enrichment (6-mer frequency, TF over GST control) | 1.62 fold enrichment (6-mer frequency, TF over GST control) |
| AATTTA | 1.17 fold enrichment (6-mer frequency, TF over GST control) | 1.3 fold enrichment (6-mer frequency, TF over GST control) | 1.24 fold enrichment (6-mer frequency, TF over GST control) | 1.19 fold enrichment (6-mer frequency, TF over GST control) | 1.24 fold enrichment (6-mer frequency, TF over GST control) | 1.19 fold enrichment (6-mer frequency, TF over GST control) | 1.2 fold enrichment (6-mer frequency, TF over GST control) | 1.4 fold enrichment (6-mer frequency, TF over GST control) | 1.16 fold enrichment (6-mer frequency, TF over GST control) |
| TATCCT | 1.7 fold enrichment (6-mer frequency, TF over GST control) | 1.79 fold enrichment (6-mer frequency, TF over GST control) | 1.71 fold enrichment (6-mer frequency, TF over GST control) | 1.9 fold enrichment (6-mer frequency, TF over GST control) | 1.73 fold enrichment (6-mer frequency, TF over GST control) | 1.81 fold enrichment (6-mer frequency, TF over GST control) | 1.74 fold enrichment (6-mer frequency, TF over GST control) | 1.8 fold enrichment (6-mer frequency, TF over GST control) | 1.76 fold enrichment (6-mer frequency, TF over GST control) |
| TCAATA | 1.21 fold enrichment (6-mer frequency, TF over GST control) | 1.17 fold enrichment (6-mer frequency, TF over GST control) | 1.24 fold enrichment (6-mer frequency, TF over GST control) | 1.14 fold enrichment (6-mer frequency, TF over GST control) | 1.17 fold enrichment (6-mer frequency, TF over GST control) | 1.14 fold enrichment (6-mer frequency, TF over GST control) | 1.23 fold enrichment (6-mer frequency, TF over GST control) | 1.06 fold enrichment (6-mer frequency, TF over GST control) | 1.2 fold enrichment (6-mer frequency, TF over GST control) |
| GGCCTT | 1.17 fold enrichment (6-mer frequency, TF over GST control) | 1.18 fold enrichment (6-mer frequency, TF over GST control) | 1.29 fold enrichment (6-mer frequency, TF over GST control) | 1.16 fold enrichment (6-mer frequency, TF over GST control) | 1.09 fold enrichment (6-mer frequency, TF over GST control) | 1.13 fold enrichment (6-mer frequency, TF over GST control) | 1.18 fold enrichment (6-mer frequency, TF over GST control) | 1.19 fold enrichment (6-mer frequency, TF over GST control) | 1.17 fold enrichment (6-mer frequency, TF over GST control) |
